From the supplement of paper PMC11732987, “Enantioselective OTUD7B fragment discovery through chemoproteomics screening and high-throughput optimisation” (Communications Chemistry, 2025)
Values without a mark were called inactive.

Assays:
Assay in all cases: log2 ratio of Biotin-Ahx-Ub-VS probe labelling (fragment/DMSO); higher = less target engagement (more negative = stronger competition), active = hit call of the paper (q ≤ 0.05, log2 ratio ≤ -1)
Details in all cases: compound concentration: 200 uM; treatment time: 3 h
ALG13 = target: T1, ALG13 (UniProt Q9NP73)
T1 sequence (whole entry): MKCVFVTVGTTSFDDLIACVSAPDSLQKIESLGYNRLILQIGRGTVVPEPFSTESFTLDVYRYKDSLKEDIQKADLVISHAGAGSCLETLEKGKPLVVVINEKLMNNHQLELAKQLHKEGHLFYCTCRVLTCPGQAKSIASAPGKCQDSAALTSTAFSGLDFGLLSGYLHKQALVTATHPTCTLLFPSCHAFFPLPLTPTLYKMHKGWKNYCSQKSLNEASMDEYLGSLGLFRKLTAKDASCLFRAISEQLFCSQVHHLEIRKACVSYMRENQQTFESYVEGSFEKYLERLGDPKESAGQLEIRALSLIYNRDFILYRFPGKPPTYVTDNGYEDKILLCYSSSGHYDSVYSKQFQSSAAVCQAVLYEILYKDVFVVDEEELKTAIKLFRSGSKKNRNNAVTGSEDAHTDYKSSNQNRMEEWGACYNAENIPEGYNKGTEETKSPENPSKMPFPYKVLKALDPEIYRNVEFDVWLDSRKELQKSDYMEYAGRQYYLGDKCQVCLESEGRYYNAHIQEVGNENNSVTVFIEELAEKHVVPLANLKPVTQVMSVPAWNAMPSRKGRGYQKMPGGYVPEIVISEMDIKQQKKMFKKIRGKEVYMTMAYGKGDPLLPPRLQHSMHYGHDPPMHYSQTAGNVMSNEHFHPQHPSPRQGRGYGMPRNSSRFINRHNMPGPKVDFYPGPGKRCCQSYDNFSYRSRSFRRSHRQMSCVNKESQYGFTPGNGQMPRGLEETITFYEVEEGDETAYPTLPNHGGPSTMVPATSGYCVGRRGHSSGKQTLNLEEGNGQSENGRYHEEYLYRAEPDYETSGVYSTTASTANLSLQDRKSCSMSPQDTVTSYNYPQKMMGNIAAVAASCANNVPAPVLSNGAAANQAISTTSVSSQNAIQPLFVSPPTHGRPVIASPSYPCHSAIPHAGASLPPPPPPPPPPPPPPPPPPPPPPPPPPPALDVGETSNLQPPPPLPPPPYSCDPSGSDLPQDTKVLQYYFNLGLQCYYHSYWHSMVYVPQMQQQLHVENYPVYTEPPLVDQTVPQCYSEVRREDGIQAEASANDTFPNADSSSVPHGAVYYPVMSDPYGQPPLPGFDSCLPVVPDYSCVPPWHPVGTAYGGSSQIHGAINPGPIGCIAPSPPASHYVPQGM
Summary of the method: (§1)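 HEK293T lysate (495 µg per sample, in Tris/CHAPS/IGEPAL buffer with protease inhibitors) was treated in triplicate with fragment at 200 µM or with DMSO for 3 h. It was then treated with Biotin-Ahx-Ub-VS (0.5 µM final) for 1 h. Labelled DUBs were NeutrAvidin-enriched, digested with LysC and trypsin, and run by diaPASEF LC-MS/MS. Spectronaut label-free quantities were global-median-normalised. Values are average log2 ratios fragment/DMSO by unpaired t-test, using proteins with ≥2 unique peptides.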

ATXN3 = ATXN3 (UniProt P54252)
Summary of the method: as §1

BAP1 = target: T2, BAP1 (UniProt Q92560)
T2 sequence (whole entry): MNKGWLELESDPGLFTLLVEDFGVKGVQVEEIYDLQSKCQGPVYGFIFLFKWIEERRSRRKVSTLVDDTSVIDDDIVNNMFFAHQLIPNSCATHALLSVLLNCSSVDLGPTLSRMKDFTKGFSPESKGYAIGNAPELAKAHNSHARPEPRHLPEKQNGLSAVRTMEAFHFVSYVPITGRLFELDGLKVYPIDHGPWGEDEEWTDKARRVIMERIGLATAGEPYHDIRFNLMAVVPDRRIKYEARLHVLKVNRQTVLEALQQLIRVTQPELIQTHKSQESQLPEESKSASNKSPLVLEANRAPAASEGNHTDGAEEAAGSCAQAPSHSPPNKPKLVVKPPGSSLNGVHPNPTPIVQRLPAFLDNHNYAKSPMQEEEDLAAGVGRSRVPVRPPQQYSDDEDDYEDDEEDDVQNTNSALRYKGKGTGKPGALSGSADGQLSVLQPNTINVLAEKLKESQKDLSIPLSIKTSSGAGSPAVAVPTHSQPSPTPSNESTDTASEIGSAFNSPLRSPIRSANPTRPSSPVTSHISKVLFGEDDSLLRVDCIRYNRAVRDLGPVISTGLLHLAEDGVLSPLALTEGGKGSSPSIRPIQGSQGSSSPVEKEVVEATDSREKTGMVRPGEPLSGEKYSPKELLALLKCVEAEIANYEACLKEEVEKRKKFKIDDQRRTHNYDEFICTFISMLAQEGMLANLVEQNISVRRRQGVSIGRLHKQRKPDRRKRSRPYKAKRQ
Summary of the method: as §1

EIF3F = EIF3F (UniProt O00303)
Summary of the method: as §1

EIF3H = EIF3H (UniProt O15372)
Summary of the method: as §1

FAM105A = target: T3, FAM105A (UniProt Q9NUU6)
T3 sequence (whole entry): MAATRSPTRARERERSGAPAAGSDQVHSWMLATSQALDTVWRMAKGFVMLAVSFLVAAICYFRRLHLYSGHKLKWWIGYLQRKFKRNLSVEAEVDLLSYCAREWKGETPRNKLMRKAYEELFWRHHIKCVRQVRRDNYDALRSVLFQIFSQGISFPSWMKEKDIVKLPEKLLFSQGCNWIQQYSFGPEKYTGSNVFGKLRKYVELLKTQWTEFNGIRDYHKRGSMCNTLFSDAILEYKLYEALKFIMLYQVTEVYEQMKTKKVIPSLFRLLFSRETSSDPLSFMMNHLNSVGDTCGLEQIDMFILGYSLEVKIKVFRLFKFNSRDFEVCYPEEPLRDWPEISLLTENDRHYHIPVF
Summary of the method: as §1

OTUB1 = OTUB1 (UniProt Q96FW1)
Summary of the method: as §1

OTUD4 = target: T4, OTUD4 (UniProt Q01804)
T4 sequence (whole entry): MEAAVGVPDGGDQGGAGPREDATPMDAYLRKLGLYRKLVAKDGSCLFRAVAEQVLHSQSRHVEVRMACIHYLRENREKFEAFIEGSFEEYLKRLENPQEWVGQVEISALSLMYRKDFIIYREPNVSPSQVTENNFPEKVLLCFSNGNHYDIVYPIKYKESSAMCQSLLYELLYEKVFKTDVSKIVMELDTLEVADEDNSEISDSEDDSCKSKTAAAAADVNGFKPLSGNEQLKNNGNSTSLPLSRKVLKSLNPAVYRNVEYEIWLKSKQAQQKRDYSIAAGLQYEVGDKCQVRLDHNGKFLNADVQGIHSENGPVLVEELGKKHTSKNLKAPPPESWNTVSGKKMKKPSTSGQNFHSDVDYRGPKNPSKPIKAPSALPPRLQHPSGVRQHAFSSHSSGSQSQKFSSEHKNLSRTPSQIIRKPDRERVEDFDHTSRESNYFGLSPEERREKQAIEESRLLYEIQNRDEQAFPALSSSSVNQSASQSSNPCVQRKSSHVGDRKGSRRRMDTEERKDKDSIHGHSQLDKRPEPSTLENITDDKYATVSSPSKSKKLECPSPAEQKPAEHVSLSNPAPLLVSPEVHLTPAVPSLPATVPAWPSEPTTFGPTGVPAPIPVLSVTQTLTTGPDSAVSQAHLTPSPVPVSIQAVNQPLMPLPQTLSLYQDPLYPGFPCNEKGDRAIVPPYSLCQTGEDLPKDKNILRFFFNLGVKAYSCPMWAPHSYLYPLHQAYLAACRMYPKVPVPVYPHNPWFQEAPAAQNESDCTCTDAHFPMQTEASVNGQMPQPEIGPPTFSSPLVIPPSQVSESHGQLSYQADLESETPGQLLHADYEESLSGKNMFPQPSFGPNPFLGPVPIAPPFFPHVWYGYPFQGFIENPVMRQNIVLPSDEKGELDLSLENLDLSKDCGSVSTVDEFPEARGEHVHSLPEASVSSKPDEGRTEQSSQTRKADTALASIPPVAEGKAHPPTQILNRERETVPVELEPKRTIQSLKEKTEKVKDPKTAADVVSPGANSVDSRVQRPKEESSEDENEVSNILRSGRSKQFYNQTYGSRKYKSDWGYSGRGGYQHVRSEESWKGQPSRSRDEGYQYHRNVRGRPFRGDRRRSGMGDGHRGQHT
Summary of the method: as §1

OTUD5 = target: T5, OTUD5 (UniProt Q96G74)
T5 sequence (whole entry): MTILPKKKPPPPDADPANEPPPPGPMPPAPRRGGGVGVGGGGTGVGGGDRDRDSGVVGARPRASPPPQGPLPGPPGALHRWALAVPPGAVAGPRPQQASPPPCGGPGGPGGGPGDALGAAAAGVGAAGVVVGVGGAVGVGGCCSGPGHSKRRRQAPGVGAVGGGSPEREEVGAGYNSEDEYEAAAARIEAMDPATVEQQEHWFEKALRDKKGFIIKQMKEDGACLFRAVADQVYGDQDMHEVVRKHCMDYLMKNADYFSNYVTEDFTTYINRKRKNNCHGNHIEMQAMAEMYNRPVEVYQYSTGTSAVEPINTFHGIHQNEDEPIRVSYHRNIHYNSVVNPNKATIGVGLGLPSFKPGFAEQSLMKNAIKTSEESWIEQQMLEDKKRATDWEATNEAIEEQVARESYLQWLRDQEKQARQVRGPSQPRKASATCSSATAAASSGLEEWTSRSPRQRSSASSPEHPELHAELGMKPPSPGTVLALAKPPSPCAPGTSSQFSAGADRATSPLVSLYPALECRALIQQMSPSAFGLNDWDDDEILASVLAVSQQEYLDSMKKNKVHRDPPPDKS
Summary of the method: as §1

Chain of OTUB1 (Q96FW1 whole entry): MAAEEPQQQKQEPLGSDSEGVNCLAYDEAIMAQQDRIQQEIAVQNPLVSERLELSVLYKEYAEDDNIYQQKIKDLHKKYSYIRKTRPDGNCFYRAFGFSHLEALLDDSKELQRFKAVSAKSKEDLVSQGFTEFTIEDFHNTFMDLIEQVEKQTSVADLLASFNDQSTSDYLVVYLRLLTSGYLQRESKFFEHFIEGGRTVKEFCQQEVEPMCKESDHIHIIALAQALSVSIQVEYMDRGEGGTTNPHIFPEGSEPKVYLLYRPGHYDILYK
Chain of EIF3H (O15372 whole entry): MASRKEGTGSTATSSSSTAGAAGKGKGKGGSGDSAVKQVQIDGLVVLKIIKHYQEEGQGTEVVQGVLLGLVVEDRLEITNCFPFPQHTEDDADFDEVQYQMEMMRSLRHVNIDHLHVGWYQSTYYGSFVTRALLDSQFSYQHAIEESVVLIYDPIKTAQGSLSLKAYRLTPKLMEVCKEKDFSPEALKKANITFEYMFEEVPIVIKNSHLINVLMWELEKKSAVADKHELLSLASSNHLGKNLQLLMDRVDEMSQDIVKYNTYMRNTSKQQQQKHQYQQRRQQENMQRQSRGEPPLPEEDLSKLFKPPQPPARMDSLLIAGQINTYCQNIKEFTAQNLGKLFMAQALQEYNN
Chain of ATXN3 (P54252 whole entry): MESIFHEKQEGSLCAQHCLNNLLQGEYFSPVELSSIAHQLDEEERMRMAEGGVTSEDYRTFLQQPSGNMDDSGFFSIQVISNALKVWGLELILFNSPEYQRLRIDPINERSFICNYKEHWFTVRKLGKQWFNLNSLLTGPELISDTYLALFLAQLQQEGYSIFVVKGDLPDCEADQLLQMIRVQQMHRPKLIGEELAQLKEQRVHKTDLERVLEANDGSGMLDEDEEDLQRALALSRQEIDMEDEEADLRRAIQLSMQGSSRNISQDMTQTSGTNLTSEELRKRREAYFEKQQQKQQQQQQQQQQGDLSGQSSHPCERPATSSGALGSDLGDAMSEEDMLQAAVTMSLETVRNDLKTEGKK
Chain of EIF3F (O00303 whole entry): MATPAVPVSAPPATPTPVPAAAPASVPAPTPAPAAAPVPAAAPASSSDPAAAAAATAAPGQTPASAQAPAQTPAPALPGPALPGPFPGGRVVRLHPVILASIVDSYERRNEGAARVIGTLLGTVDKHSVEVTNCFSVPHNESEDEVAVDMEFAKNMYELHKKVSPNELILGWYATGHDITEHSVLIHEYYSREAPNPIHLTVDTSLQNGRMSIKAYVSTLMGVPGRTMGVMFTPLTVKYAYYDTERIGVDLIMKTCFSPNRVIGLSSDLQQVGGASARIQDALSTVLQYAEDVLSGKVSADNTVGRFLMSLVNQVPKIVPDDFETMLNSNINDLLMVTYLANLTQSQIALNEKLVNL

SMILES	log2 ratio of Biotin-Ahx-Ub-VS probe labelling (ALG13)	log2 ratio of Biotin-Ahx-Ub-VS probe labelling (ATXN3)	log2 ratio of Biotin-Ahx-Ub-VS probe labelling (BAP1)	log2 ratio of Biotin-Ahx-Ub-VS probe labelling (EIF3F)	log2 ratio of Biotin-Ahx-Ub-VS probe labelling (EIF3H)	log2 ratio of Biotin-Ahx-Ub-VS probe labelling (FAM105A)	log2 ratio of Biotin-Ahx-Ub-VS probe labelling (OTUB1)	log2 ratio of Biotin-Ahx-Ub-VS probe labelling (OTUD4)	log2 ratio of Biotin-Ahx-Ub-VS probe labelling (OTUD5)
O=C(CCl)Nc1ccc(F)cc1Cl	-0.23	-0.598	-3.7 (active)	-0.37	0.131	0.0383	-0.452	-0.578	-0.8
O=C(O)C1Cc2ccccc2CN1C(=O)CCl (configuration not stated)	0.144	-0.269	-0.657	-0.182	-0.0826	0.395	-0.323	-0.404	-0.562
CC(O)CC1CCN(C(=O)CCl)CC1 (configuration not stated)	-0.345	-0.291	-0.221	-0.0746	0.247	-0.12	0.128	0.0747	-0.195
Cl.O=C(CCl)N1CCC(Cc2nccs2)C1 (configuration not stated)	0.0161	-0.494	-0.428	-0.176	0.0343	-0.0526	-0.388	-0.386	-0.302
O=C(CCl)N1CCOCCC1c1ccccc1 (configuration not stated)	-0.00764	0.117	-0.446	-0.267	0.204	0.0466	-0.0821	-0.0459	0.0776
O=C(CCl)N1CC=C(c2c[nH]c3ccccc23)CC1	-0.249	-1.2 (active)	-1.95 (active)	-0.308	0.184	-0.087	-0.218	-0.412	-1.27 (active)
O=C(CCl)NC1CCCCNC1=O (configuration not stated)	-0.0613	-0.417	-0.683	-0.598	0.103	0.229	-0.231	-0.342	-0.397
NS(=O)(=O)c1ccc(Cl)c(NC(=O)CCl)c1	-0.591	-0.697	-4.06 (active)	-0.117	0.198	0.226	-0.37	-2.55 (active)	-1.72 (active)
Cc1cccc2nc(CCNC(=O)CCl)cn12.Cl	-0.496	-0.436	-0.904	-0.438	-0.726	-0.0367	-0.236	-0.21	-0.495
Cc1cccc(NC(=O)[C@@H]2CCCN2C(=O)CCl)n1	0.103	-0.532	-0.719	-0.372	0.0856	0.18	-0.512	-0.432	-0.514
CCc1c[nH]c(CNC(=O)CCl)n1.Cl	0.0285	-0.421	-0.464	-1.13	0.281	0.0309	-0.461	-0.214	-0.482
O=C(CCl)N1CCN2C(=O)CCC2C1 (configuration not stated)	0.0971	-0.237	-0.591	0.0885	-0.0249	0.154	-0.19	-0.461	-0.499
Cl.O=C(CCl)N1CCN(Cc2ccccc2)CC1	0.239	-0.805	-0.734	-0.615	0.134	-0.0745	-0.185	-0.316	-0.551
